Compounds with a hit are over-represented: about 3% of the library has one in this group of screens.
PP5 primary – PP5 phosphatase inhibitors, primary screen, biochemical, fluorescence; actives 0.18% (n = 320,000); purified PP5c, OMFP substrate fluorescence; inhibition, % at 6.7 µM; AID 1987, 2009; Serine/threonine-protein phosphatase 5 (Homo sapiens), P53041;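 active means inhibition above the campaign's mean inhibition across all tested compounds plus 3 SD, cut at about 9.5% in these data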;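 further: 0% = DMSO only and 100% = 100 µM cantharidin control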
Target sequence (P53041 whole entry, looked up): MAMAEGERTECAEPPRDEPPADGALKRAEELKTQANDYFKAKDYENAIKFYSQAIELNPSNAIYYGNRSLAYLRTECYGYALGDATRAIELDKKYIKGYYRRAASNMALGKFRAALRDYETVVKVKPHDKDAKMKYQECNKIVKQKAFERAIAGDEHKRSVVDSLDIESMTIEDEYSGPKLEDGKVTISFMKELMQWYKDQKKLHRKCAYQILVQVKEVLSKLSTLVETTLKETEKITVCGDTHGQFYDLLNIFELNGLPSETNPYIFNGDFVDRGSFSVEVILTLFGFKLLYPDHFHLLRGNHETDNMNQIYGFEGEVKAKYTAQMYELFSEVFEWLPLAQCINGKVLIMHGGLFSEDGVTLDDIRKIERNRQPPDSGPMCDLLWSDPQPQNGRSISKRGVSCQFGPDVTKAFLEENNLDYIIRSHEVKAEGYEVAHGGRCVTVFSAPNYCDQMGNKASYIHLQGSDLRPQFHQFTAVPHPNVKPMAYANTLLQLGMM
PAFAH1B3 FP inh – PAFAH1B3 enzyme inhibitors, primary screen, biochemical, fluorescence polarization, human. recombinant PAFAH1B3, FP-rhodamine probe. inhibition, % at 3.39 µM. actives 0.28% (n = 340,000);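 active means inhibition above the screen-wide average of all tested compounds plus 3 SD, cut at about 25% in these data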;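 further: 0% = enzyme with DMSO only and 100% = wells lacking PAFAH1B3 protein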
pPAFAH inh – pPAFAH enzyme inhibitors, primary screen, biochemical, fluorescence polarization, human. recombinant pPAFAH, FP-rhodamine probe fluorescence polarization. inhibition, % at 3.39 µM. actives 1.5% (n = 330,000). AID 463082, 2010;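 active means inhibition above the mean inhibition across the screen plus 3 SD, cut at about 25% in these data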;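 further: inhibitors block binding of the rhodamine activity-based probe so polarization drops; 0% = enzyme with DMSO and 100% = wells lacking pPAFAH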
PAFAH2 inh – PAFAH2 enzyme inhibitors, primary screen, biochemical, fluorescence polarization, human; Platelet-activating factor acetylhydrolase 2, cytoplasmic (Homo sapiens), Q99487; recombinant PAFAH2, FP-rhodamine activity probe; inhibition, % at 3.39 µM; actives 0.99% (n = 340,000); AID 492956, 2010;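 active means inhibition above the mean over all tested compounds plus 3 SD, cut at about 30% in these data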;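 further: inhibitors block probe labeling of enzyme so polarization drops; 0% = enzyme with DMSO and 100% = wells lacking PAFAH2 protein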
Fh CTSL1 inh – Fasciola hepatica cathepsin L1 inhibitors, primary screen, counter-screen for PFM18AAP inhibitor project, biochemical, QFRET, fluorogenic peptide substrate; recombinant F. hepatica cathepsin L1, Z-Leu-Arg-MCA fluorescence; inhibition, % at 5.96 µM; actives 0.49% (n = 300,000); AID 1906, 2009;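 active means inhibition above the mean of all tested compounds plus 3 SD, set per screening campaign, cut at about 17% in these data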;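 further: 0% = plate median of test compound wells and 100% = 1 µM Z-Phe-Ala-diazomethylketone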
PAFAH1B2 FP inh – PAFAH1B2 enzyme inhibitors, primary screen, biochemical, fluorescence polarization, human; Platelet-activating factor acetylhydrolase IB subunit alpha2 (Homo sapiens), P68402; recombinant PAFAH1B2, FP-rhodamine activity probe; inhibition, % at 3.39 µM; actives 1.2% (n = 340,000);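 active means inhibition above the mean of all tested compounds plus 3 SD, cut at about 24% in these data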;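 further: 0% = enzyme with DMSO and 100% = wells lacking PAFAH1B2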
Starred values were filed as active, the others as inactive; / = no result given.

SMILES	PP5 primary	PAFAH1B3 FP inh	pPAFAH inh	PAFAH2 inh	Fh CTSL1 inh	PAFAH1B2 FP inh
CCN1CCN(C(=S)NC(=O)c2cccs2)CC1	0.2	3.5	-1.4	-5.2	4.2	3.6
COc1c([N+](=O)[O-])cc(C(=O)NNC(=O)c2ccc(C)cc2)cc1[N+](=O)[O-]	2.1	8.2	3.3	8.2	-0.7	5.7
CCOc1ccc(S(=O)(=O)NCCC(=O)OCC(=O)NC(=O)c2cccn2C)cc1	/	9.6	25.3*	1.9	/	-0.1
COc1ccc(C(=O)NC2CC2)cc1OC1CCN(Cc2ccc(NC(C)=O)cc2)CC1	/	5.3	/	-6.2	/	2.7
Cc1cc(-c2nc3cccnc3s2)ccc1NS(=O)(=O)c1cccs1	0.6	1.7	32.7*	5.3	7.5	7.9
NC(=S)N=Nc1c(O)n(CCCl)c2ccc(Br)cc12	-1.8	5.4	1.6	3.5	6.3	31.9*
Cc1cccc(NCc2ccc(Br)cc2)n1	0.6	-2.4	4.0	-11.6	-3.8	29.8*
CCc1ccc(C(=O)COC(=O)CNC(=O)C2CCCCC2)cc1	/	1.8	/	2.3	/	8.2
COc1ccccc1Cn1c(-c2ccccc2OC)nc2ccccc21	2.7	0.5	27.2*	-3.3	-1.7	-1.3
COc1cc2c(cc1OC)CN(C(=O)CCNC(=O)c1ccccc1Cl)CC2	/	0.8	1.7	-3.0	/	5.0
O=C(O)CCc1ccc(S(=O)(=O)Nc2cc(C(F)(F)F)ccc2N2CCCC2)cc1	/	0.9	/	7.7	/	30.1*
COC(=O)CCC(=O)OC1(C)C(=O)C2=CN(Cc3ccco3)C(c3ccc(OC)cc3)=CC2=C(Br)C1=O (configuration not stated)	2.8	/	24.9*	/	-25.1	/
O=C(NC1CC1)C1Nc2ccc(OC(F)(F)F)cc2C2C=CCC12 (configuration not stated)	0.9	0.7	6.0	2.7	3.0	1.3
Cc1cc(N(CN2CCCC2=O)C(=O)c2ccc(F)cc2)no1	-0.1	7.2	7.7	0.4	-19.9	3.5
COc1ccccc1-c1nnc(Nc2nc3c(OC)cccc3s2)o1	-1.4	13.9	12.8	6.1	4.5	5.6
CCCn1cnnc1CNC(=O)C1CCC(=O)N(CCc2cccc(F)c2)C1 (configuration not stated)	2.4	6.1	-2.2	-4.1	1.4	2.2
CC1c2cc3c(cc2CCN1C(=O)c1cccc(F)c1)OCCCO3 (configuration not stated)	-0.8	1.2	2.7	-4.6	1.5	2.2
Cn1cccc1C(=O)NC(=O)COC(=O)CNS(=O)(=O)c1ccc(Br)cc1	0.7	7.5	9.0	5.7	-15.4	13.8
COc1cc(/C=N/NC(=O)[C@H](Cc2c[nH]c3ccccc23)NC(=O)OCC(C)C)cc([N+](=O)[O-])c1O	-0.8	5.8	29.5*	11.7	1.6	24.4*
Oc1ccc(/C=N/NC(=S)Nc2cccnc2)cc1O	-0.9	13.0	33.1*	13.2	5.0	2.3
COc1ccc(S(=O)(=O)Cc2ccc(C(=O)NCC(OC)OC)o2)cc1	-0.9	-0.3	-3.8	-6.6	-4.9	6.8
C=C(C)c1nc2cc(OC)c(OC)cc2c(=O)o1	-1.4	18.5	-0.3	11.0	-0.3	4.9
Fc1ccc2cc(-c3ccccc3F)ncc2c1	/	12.9	-3.4	-0.1	/	-3.9
C=CCNC(=O)NC(=O)CN1C(=O)NC(c2ccccc2)(c2ccccc2)C1=O	0.6	-0.7	2.1	-0.2	-0.7	9.4
CCN(C(=O)COC(=O)/C=C/c1ccco1)C1CCCCC1	/	-0.7	5.2	2.3	/	-1.6
SMILES	PP5 primary	PAFAH1B3 FP inh	pPAFAH inh	PAFAH2 inh	Fh CTSL1 inh	PAFAH1B2 FP inh
COCc1nc(-c2ccc(-c3ccc(OC)cc3)nc2OC)no1	3.4	3.4	8.2	8.4	1.6	4.8
CCOC(=O)c1c(NC(=O)CCl)sc(CN(C)C)c1-c1ccccc1	-0.1	12.1	2.6	2.5	22.0*	3.6
COc1ccc(NS(=O)(=O)c2ccc(C)c(C(=O)NCc3cccnc3)c2)cc1	-0.5	2.2	6.8	-4.6	2.6	-1.8
O=C(O)c1cc(NC(=O)c2ccc(Br)cc2)cc(NC(=O)c2ccc(Br)cc2)c1	1.6	-4.3	-15.1	-10.3	2.4	29.6*
COc1cccc(C(=O)N2CCC(C(=O)NCc3ccco3)CC2)c1	0.8	1.9	3.0	0.1	-1.2	2.3
COc1ccc(CN2C(=O)c3ccc(C(=O)O)cc3C2=O)cc1	0.9	5.9	-0.3	-7.1	3.6	5.7
CC(C)CNC(=O)COC(=O)c1ccc2c(c1)C(=O)N(Cc1ccco1)C2=O	1.8	-0.5	26.7*	5.0	0.6	0.1
CCOc1ncccc1C(=O)NNC(=O)c1cccc(S(=O)(=O)Nc2ccc(OC)cc2)c1	5.0	4.1	19.9	-4.7	-2.2	0.1
O=S(=O)(c1ccc(Cl)cc1)N1CCC(n2cccc2)CC1	-1.1	2.0	4.0	1.4	5.7	28.7*
CS(=O)(=O)Nc1ccc(C(=O)Nc2ccccc2Sc2ccccc2)cc1	0.3	-0.8	30.5*	-2.9	2.8	5.3
O=C(CN1CCN(C(=O)c2ccc(-c3nc4ccccc4s3)o2)CC1)Nc1ccc(F)cc1	1.8	9.1	-9.5	-5.7	/	0.0
Cc1nn(-c2ccccc2)c(=O)c2ccccc12	0.2	9.0	-2.1	13.3	3.5	1.8
COc1ccc(N2CCN(C(=O)c3ccc(CSc4ccccc4)cc3)CC2)cc1	1.6	5.0	6.7	1.9	-1.7	25.9*
Fc1ccc(-c2c[nH]c(=S)n2Cc2ccccc2)cc1	0.2	7.6	-0.9	3.8	0.6	26.6*
O=C(NCCc1ccccc1)C(=O)NCC1OCCCN1S(=O)(=O)c1cc(F)ccc1F (configuration not stated)	-1.7	6.1	-4.3	1.8	0.9	8.5
CC(C)Cn1c(C23CC4CC(CC(C4)C2)C3)n[nH]c1=S	2.3	-1.1	-1.6	5.2	8.3	28.1*
C[C@]12C=CC(=O)C=C1CC[C@@H]1C2=CC[C@]2(C)[C@@H](C(=O)CN3CCN(c4cc(N5CCCC5)nc(N5CCCC5)n4)CC3)CC[C@@H]12	13.1*	11.2	7.7	6.0	3.5	0.2
O=C(OCc1c(Cl)cccc1Cl)c1cccnc1	1.0	1.9	33.1*	6.7	-0.2	0.7
CCCCNC(=O)Oc1c(Br)cc2sc(=O)oc2c1Br	-0.1	/	52.4*	/	22.8*	/
CCC(C(=O)NC(C)(C)C)N(Cc1ccc(F)cc1)C(=O)c1snc(C(N)=O)c1N (configuration not stated)	0.4	-3.0	-6.8	5.6	3.2	3.9
CCc1nc2ccc(C(=O)N(C)CC(=O)Nc3ccc(F)c(F)c3F)cc2nc1CC	/	1.4	/	-1.4	/	-1.5

Source: PubChem BioAssay (The Scripps Research Institute Molecular Screening Center)
